In PubChem BioAssay AID463187 (University of Pittsburgh Molecular Library Screening Center, 2010) one finds inhibition data, which are given here for 92 molecules.

Values joined by “and” are separate entries in the source; they are usually repeats but may differ in a detail not shown here. Identical values can stand only once. Screen size: about 220,000 compounds; about 1,500 (0.68%) were called active. The list comes from a sample in which actives are over-represented; it also holds similar structures and randomly drawn compounds. Values without a mark were called inactive.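 The calls were made as follows: active = Hck-Nef kinase inhibition above about 50% (limit read from the data); inactive = inhibition below that limit.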

The target of this assay is Tyrosine-protein kinase HCK (Homo sapiens) (UniProt P08631). The assay is described as follows: inhibitors of Nef-activated human Hck kinase, primary screen, biochemical, Z-Lyte FRET, 384-well, Hck-YEEI (AID 463187).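 Also: 0% = DMSO with Hck plus Nef and 100% = Hck alone without Nef.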 The following applies: Recombinant Hck-YEEI plus Nef, Z-Lyte FRET kinase assay; at 20 µM; hits give high values.
Sequence of Tyrosine-protein kinase HCK (Homo sapiens) (P08631 whole entry, looked up): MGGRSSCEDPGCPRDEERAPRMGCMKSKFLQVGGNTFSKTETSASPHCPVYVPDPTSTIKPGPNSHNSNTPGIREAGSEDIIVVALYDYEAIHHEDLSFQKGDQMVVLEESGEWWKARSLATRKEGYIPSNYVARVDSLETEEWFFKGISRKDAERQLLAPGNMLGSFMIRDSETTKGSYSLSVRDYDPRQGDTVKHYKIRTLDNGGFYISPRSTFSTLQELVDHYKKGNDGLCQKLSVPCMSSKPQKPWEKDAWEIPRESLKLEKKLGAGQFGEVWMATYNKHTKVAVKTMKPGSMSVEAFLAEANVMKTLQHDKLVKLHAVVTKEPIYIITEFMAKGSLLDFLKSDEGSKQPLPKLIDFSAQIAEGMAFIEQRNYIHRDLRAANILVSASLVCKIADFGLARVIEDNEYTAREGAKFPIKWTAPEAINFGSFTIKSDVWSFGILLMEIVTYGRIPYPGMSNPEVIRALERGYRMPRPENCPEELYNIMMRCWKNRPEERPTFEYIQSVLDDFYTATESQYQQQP
Consider `COc1ccc(N(CC(=O)NC2CCCC2)C(=O)CS(=O)CC(=O)Nc2ccc3c(c2)OCO3)cc1` (configuration not stated), for which the inhibition is 20.7%.
Regarding `CCOC(=O)/C(C#N)=C/c1cn(CCC(=O)O)nc1-c1ccc(Br)cc1`, the inhibition is 20.2%.
For `COC(=O)C1=C(C)Nc2ncnn2C1c1cccnc1` (configuration not stated) the value was 0.821%; for `Cc1ccc2nc(-c3ccncc3)cc(C(=O)Nc3ccc4c(c3)OCCO4)c2c1`, -4.23%.
As to `Cc1ccc(-c2cc(C(=O)NCc3cn(C)nc3C)c3cc(Br)ccc3n2)cc1`, the inhibition was 50.4% (active).
With `COc1ccc2oc(=O)c(C(=O)O)cc2c1`, the inhibition is -0.521%.
For `O=C(Cc1ccccc1)Nc1cccc(C(=O)N/N=C/c2ccco2)c1`, the inhibition is 54.9% (active).
Consider `COc1ccc(C(=O)n2nc(-c3ccc(C)cc3)nc2N)cc1OC`, for which the inhibition is -1.4%.
For the molecule `O=[N+]([O-])C(=c1ccc2c(c1)N1C3=C(CCCC3)CC3CCCCC31N=2)[N+](=O)[O-]` (configuration not stated), the inhibition is 73% (active).
Regarding `O=[N+]([O-])c1ccc(F)cc1Oc1nc(-c2cccnc2)nc2ccccc12`, the inhibition was 13.2%.
With `CC(=O)NC(=S)NNC(=O)c1ccc(Br)cc1`, the inhibition is -1.36%.
For the molecule `CC(C)(C)OC(=O)NCCCCCC(=O)N/N=C/c1coc2ccccc2c1=O`, the inhibition was 76.3% (active).
For `CCCCCC(=O)Nc1ccc(S(=O)(=O)Nc2ccc(Cl)nn2)cc1` the value was -1.44%.
`Cc1cc(/C=N/Nc2ccc([N+](=O)[O-])cn2)c(C)n1-c1cccc(C(=O)O)c1`: the inhibition was 58.6% (active).
With `Cc1ccc2nc(-c3cccc(Br)c3)cc(C(=O)Nn3cnnc3)c2c1`, the inhibition was -7.45%.
For `Cc1ccc(C(=O)CS(C)(=O)=O)cc1` the value was 1.08%; for `COc1ccccc1C(=O)Oc1ccc(N2C(=O)CCC2=O)cc1`, 1.47%.
As for `Cc1cc(OC(=O)c2ccccc2Cl)ccc1N1C(=O)CCC1=O`, the inhibition was 52.4% (active).
Turning to `CC(=O)Nc1ccc(SCC(=O)Nc2ccccc2Oc2ccccc2)cc1`, the inhibition was 0.985%.
Take `Cc1cccc(C)c1NC(=O)C1(C)c2cccc[n+]2CC(=O)N1Cc1cccs1` (configuration not stated): the inhibition is 16.8%.
Consider `Cc1cccc(NS(=O)(=O)c2ccc(C)c(C(N)=O)c2)c1`, for which the inhibition is -7.85%.
`CCS(=O)(=O)C1=NSC2=NC(=O)/C(=C\c3cc(C)n(-c4cccc(OC)c4)c3C)C(=N)N21`: the inhibition is 55.1% (active).
Consider `CCc1nnc(NC(=O)/C=C/c2ccc(C)o2)s1`, for which the inhibition was 2.58%.
In the case of `Cc1ccc(NC(=S)N2CCCC(c3ccccc3)=N2)cc1`, the inhibition is -10%.
For `CCCCn1c(N)c(N(CC)C(=O)/C=C/c2ccco2)c(=O)[nH]c1=O` the value was -7.95%; for `O=C(Nc1ccncc1)c1cc(-c2ccccn2)nc2ccc(Br)cc12`, 81.4% (active).
For `Cc1cccc(/C(N)=N/OC(=O)c2ccccc2Cl)c1`, the inhibition is 5.79%.
As for `COc1cccc(/C=C2\SC(=N)N(c3ccc(F)cc3)C2=O)c1`, the inhibition was 26.2%.
In the case of `CCc1ccc(NC(=O)N[C@H](C(=O)O)C(C)CC)cc1` (some centres not stated), the inhibition was -2.07%.
The result for `CC(C)n1c(CN2CCN(Cc3ccccc3)CC2)nc2ccccc21` reads 5.34%; that for `Cc1ccc(CCC(=O)Nc2ncc(Cc3cc(Cl)ccc3Cl)s2)o1`, 6.19%.
For `CCN(CC)c1ccc2oc(=O)c(C)nc2c1` the value was -14.5%; for `Cc1c(Nc2nc3ccccc3nc2NS(=O)(=O)c2cccs2)c(=O)n(-c2ccccc2)n1C`, -1.3%; for `COC(=O)c1ccc(OCC(O)CN(CCO)CC(O)Cn2ccc3ccccc32)cc1` (configuration not stated), 60.4% (active).
For `CC1CN(S(=O)(=O)c2ccccc2)C(C)CN1S(=O)(=O)c1ccccc1` (configuration not stated) the value was 2.18%; for `COc1ccc(Cl)cc1C(=O)NCc1cn(C)nc1C`, 0.825%.
On to `Cc1cccc(-n2c(SCC(N)=O)nc3c(c2=O)C2(CCCCC2)Cc2ccccc2-3)c1`, for which the inhibition was 6.81%.
Regarding `Cc1cc(/C=N/n2cnnc2)c(C)n1-c1cccc(C(=O)O)c1`, the inhibition is -0.934%.
Regarding `Cc1nnc(SCC(=O)NNC(=O)c2ccc(Cl)cc2)n1CC1CCCO1` (configuration not stated), the inhibition is 22.1%.
Regarding `CCS(=O)(=O)c1ccc2c(c1)N(S(=O)(=O)c1ccccc1)CC(C(=O)O)O2` (configuration not stated), the inhibition is 1.06%.
For the molecule `COC(=O)Cc1cc(=O)oc2c(C)c(O)ccc12`, the inhibition is 58.3% (active).
The result for `Cc1nc2ccccc2n1CC(=O)N/N=C/c1cccnc1` reads 24.3%; that for `O=C(CSc1cccc2cccnc12)N/N=C/c1cccnc1`, 51.3% (active).
Turning to `Cc1cc(C)cc(C(=O)NC(=S)Nc2ccc3[nH]c(=O)[nH]c3c2)c1`, the inhibition was 2.61%.
For the molecule `Cc1ccc(N(CC(=O)Nc2cc(C)cc(C)c2)S(=O)(=O)c2cccc3nonc23)cc1`, the inhibition is 2.67%.
For the molecule `CCn1c(=O)c2cc(C(=O)Nc3cccc(C(C)=O)c3)sc2c2ccccc21`, the inhibition is 53.6% (active).
For the molecule `Cc1ccc(-n2c(=O)c(C#N)cc3c(=O)n4ccccc4nc32)cc1C`, the inhibition was 73.3% (active).
As for `COC(=O)C1=CN(C)C=C(C(=O)OC)C1c1ccc(Cl)cc1Cl`, the inhibition was 9.15%.
In the case of `COc1cccc(C(=O)c2cc3ccc(O)cc3oc2=O)c1`, the inhibition was 63.1% (active).
Regarding `NC(=O)C[C@@H]1NC(=O)CNC(=O)c2cc([N+](=O)[O-])cc(I)c2NCCC(C(N)=O)NC1=O` (some centres not stated), the inhibition was -7.95%.
In the case of `Cc1cc(CNC(=O)c2cccc([N+](=O)[O-])c2)c2ccccc2n1`, the inhibition is 20.7%.
As to `Cc1nc2nc(SCC(=O)c3ccccc3)[nH]c2cc1Br`, the inhibition is 16.2%.
Take `CCn1c(NC(=O)c2ccccc2)c(-c2cccs2)c(=O)c2ccccc21`: the inhibition was -2.03%.
`O=C(c1cnn(-c2ccc(Cl)cc2)c1)c1ccccc1O`: the inhibition is 17%.
The result for `CCCCN(CCCC)CC(O)Cn1c2ccccc2c(=O)c2ccccc21` (configuration not stated) reads 119% (active); that for `O=C(COC(=O)c1ccccc1NC(=O)c1ccco1)Nc1ccc2c(c1)OC(F)(F)O2`, 5.95%; that for `O=C(NCc1cccs1)c1cc(-c2ccccn2)nc2ccc(Br)cc12`, -19.4%.
The result for `O=[N+]([O-])c1ccccc1N/N=C1\CCc2ccccc21` reads -4.18%.
Turning to `O=C(COC(=O)c1ccccc1C(=O)N1CCN(c2ccccc2)CC1)NCc1ccccc1`, the inhibition was -5.15%.
As to `COc1ccccc1N(C)S(=O)(=O)c1ccc(C(=O)NC2CCCCCC2)cc1`, the inhibition is 0.492%.
The result for `Oc1c(Cl)cc(Cl)c(Cl)c1Cc1c(O)c(Cl)cc(Cl)c1Cl` reads 58.4% (active); that for `COc1cccc(C(=O)N2CCCC(CCC(=O)NCc3ccc(F)c(F)c3)C2)c1` (configuration not stated), 18.6%; that for `O=C(N/N=C/c1ccc([N+](=O)[O-])cc1)C(=O)N1CCCC1`, 6.04%.
Turning to `CC(C)C[C@H](CO)Nc1nc(N(C)c2cccc(Cl)c2)c2ncn(C(C)C)c2n1`, the inhibition was 29.9%.
With `CCC(CC)C(=O)Nc1ccc(S(=O)(=O)Nc2nccs2)cc1`, the inhibition is 15.9%.
With `Cc1ccc(NC(=O)CN(C)CC(=O)Nc2cccc(F)c2)cc1[N+](=O)[O-]`, the inhibition is -0.303%.
As to `O=C(N/N=C/c1coc2ccccc2c1=O)c1cc2ccccc2o1`, the inhibition was 49.1%.
For the molecule `C/C=C(\C)C(=O)N1CC2(CC(c3cccc(NC(=O)CCCCC)c3)=NO2)C[C@@H]1C(N)=O` (some centres not stated), the inhibition was 35.8%.
Take `CC(C)CNC(=O)/C=C/C(=O)O`: the inhibition was -8.82% and 22%.
As for `Cc1ccc(OCCCC(=O)NC(C)c2ccccc2)c(C)c1` (configuration not stated), the inhibition is -1.04%.
For `N#C/C(=C/c1ccc(N2CCOCC2)o1)C(=O)N1CCOCC1`, the inhibition is 1.17%.
In the case of `Cc1c(NC(=O)/C=C/C(=O)O)cccc1[N+](=O)[O-]`, the inhibition was 0.166%.
Consider `Cc1cccc2cc(CN(C(=O)c3cccs3)c3ccccc3)c(=O)[nH]c12`, for which the inhibition is 3.68%.
Consider `O=C(NNC(=O)c1ccc(Cl)cc1Cl)c1cccs1`, for which the inhibition is 22.7%.
In the case of `CCCn1c(=NC(C)=O)c(C(=O)OCC)cc2c(=O)n3ccccc3nc21`, the inhibition is 95.9% (active).
Turning to `Brc1ccc(CSc2ccc(-c3ccco3)nn2)cc1`, the inhibition is 22.4%.
For the molecule `C=CCn1c(N)c(S(=O)(=O)c2cccs2)c2nc3ccccc3nc21`, the inhibition was 21.6%.
Regarding `CCOC(=O)c1sc(-c2cccc([N+](=O)[O-])c2)cc1N`, the inhibition was 22%.
`Cc1ccc(C)c(SCc2nc3sc(C(=O)O)c(C)c3c(=O)[nH]2)c1`: the inhibition was 30.6%.
With `CC(=O)Nc1cc2ccc(OC(C)=O)cc2oc1=O`, the inhibition is 23.3%.
As for `Brc1ccc(C2=CC(c3ccco3)n3ncnc3N2)cc1` (configuration not stated), the inhibition is -4.23%.
Turning to `C=CCOc1c2ccc(C(=O)N(CC)c3ccc(OC)cc3)cc2nn1C`, the inhibition is -0.652%.
Regarding `Cc1cccn2c(=O)c3cc(C(=O)N4COCC4(C)C)n(C)c3nc12`, the inhibition was 11.2%.
As for `O=C(NNC(=O)c1cccnc1)Nc1ccccc1`, the inhibition was -0.546%.
As for `O=C(OCC1O[C@@H](OC(=O)c2cc(O)c(O)c(O)c2)[C@@H](OC(=O)c2cc(O)c(O)c(O)c2)[C@@H](OC(=O)c2cc(O)c(O)c(O)c2)[C@@H]1OC(=O)c1cc(O)c(O)c(O)c1)c1cc(O)c(O)c(O)c1` (some centres not stated), the inhibition was 97.6% (active).
For the molecule `Cc1ccc(-c2nc(SCC(=O)Nc3ccccc3OC(F)F)c3c(C)c(C(=O)O)sc3n2)cc1`, the inhibition was 98.6% (active).
The result for `CC1=CC(C)(C)NC(=S)N1c1ccccc1` reads -1.08%; that for `O=C1c2ccccc2NC(c2ccccc2O)N1NS(=O)(=O)c1ccccc1` (configuration not stated), 24.7%.
With `COc1ccc2oc(=O)c(C(=O)N3CCCC3)cc2c1`, the inhibition was 22%.
As for `Clc1ccc2c(c1)C1=C(C(c3ccncc3)O2)C(c2ccc(Br)cc2)n2ncnc2N1` (configuration not stated), the inhibition was 83.6% (active).
Consider `O=C(/C=C/c1ccc(F)cc1)Nc1cccc(S(=O)(=O)Nc2cccc(C(F)(F)F)c2)c1`, for which the inhibition was 2.87%.
For the molecule `C/C(CC(=O)Nc1ccc(C)cc1C)=N\NC(=O)C(C)C`, the inhibition is 14.7%.

In general, inhibition refers to the change of the read-out against control, counted positive when it falls.
